This passage reports binding signal results from PMC7862700, “An all-to-all approach to the identification of sequence-specific readers for epigenetic DNA modifications on cytosine”.

Common to all, as to assay: DAPPL (digital affinity profiling via proximity ligation, sequencing); 10 mM Tris-HCl pH 7.5, 50 mM NaCl, 1 mM DTT, 4% glycerol, room temperature, 30 min; GST-TFs on glutathione beads, 16-mer random dsDNA library, 0.1% formaldehyde crosslink after washing; high values mean tight binding
Holding throughout (settings): protein: recombinant; tags: N-terminal GST; dsDNA, one strand shown

For assay [1], the target named is T1, ERF (Homo sapiens, UniProt P50548 1-548).
T1 sequence: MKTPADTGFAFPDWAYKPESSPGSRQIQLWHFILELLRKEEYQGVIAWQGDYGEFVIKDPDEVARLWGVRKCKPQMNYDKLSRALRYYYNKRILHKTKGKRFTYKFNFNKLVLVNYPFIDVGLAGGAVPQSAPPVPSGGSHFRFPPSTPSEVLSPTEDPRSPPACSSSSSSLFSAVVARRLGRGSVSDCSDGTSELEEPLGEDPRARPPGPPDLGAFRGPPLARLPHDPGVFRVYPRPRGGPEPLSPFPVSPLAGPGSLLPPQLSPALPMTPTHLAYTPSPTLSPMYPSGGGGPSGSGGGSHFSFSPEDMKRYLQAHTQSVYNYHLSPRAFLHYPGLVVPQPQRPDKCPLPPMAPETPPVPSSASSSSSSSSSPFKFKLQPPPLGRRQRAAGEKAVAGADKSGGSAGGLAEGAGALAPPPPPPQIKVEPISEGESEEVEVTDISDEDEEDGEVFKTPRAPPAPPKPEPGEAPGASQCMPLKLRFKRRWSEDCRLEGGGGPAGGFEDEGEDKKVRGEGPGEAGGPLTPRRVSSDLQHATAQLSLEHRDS
An outline of the steps: (§1)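 The binding signal reported is, for every hexamer, its read frequency for a factor over its read frequency for the tag-only sample. Reads came from pools of yeast-expressed, GST-fused human transcription factors on glutathione beads, barcoded with DNA and mixed with that sample, which were incubated with 200 nmole of a random double-stranded 16-mer DNA library in Tris/NaCl/DTT/glycerol buffer at room temperature for 30 min. After washing, the pools were crosslinked with 0.1% formaldehyde, proximity-ligated with BsaI/T4 ligase for 1 h at 37 °C, PCR-amplified and sequenced on an Illumina NextSeq500.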

Assay [2] addresses T2, ETV3L (Homo sapiens, UniProt Q6ZN32 1-361).
T2 sequence: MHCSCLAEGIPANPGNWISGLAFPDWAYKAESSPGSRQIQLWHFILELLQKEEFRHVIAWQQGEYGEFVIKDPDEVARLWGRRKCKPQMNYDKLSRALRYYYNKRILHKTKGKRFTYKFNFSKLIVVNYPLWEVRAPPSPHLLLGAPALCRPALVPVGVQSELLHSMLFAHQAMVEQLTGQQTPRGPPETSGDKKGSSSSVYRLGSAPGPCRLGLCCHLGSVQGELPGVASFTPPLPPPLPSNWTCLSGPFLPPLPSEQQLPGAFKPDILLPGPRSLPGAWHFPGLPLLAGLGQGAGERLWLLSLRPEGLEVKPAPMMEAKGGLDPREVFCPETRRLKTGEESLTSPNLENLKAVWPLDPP
Summed up:
as §1

The target of assay [3] is T3, ETS2 (Homo sapiens, UniProt P15036 1-469).
T3 sequence: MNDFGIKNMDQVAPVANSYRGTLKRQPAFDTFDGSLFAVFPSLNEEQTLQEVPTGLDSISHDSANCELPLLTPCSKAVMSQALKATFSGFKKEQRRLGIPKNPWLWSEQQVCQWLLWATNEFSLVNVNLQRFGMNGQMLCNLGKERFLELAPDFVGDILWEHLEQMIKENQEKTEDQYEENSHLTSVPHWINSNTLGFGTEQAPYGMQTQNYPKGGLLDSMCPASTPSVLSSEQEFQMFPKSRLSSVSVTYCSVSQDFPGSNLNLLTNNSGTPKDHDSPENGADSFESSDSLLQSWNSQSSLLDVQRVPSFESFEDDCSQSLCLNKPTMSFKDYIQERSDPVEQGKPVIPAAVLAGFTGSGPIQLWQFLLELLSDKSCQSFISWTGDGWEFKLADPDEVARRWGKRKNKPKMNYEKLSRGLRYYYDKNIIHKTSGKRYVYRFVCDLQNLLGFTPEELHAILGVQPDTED
Summed up: as §1

The target of assay [4] is T4, SPDEF (Homo sapiens, UniProt O95238 1-335).
T4 sequence: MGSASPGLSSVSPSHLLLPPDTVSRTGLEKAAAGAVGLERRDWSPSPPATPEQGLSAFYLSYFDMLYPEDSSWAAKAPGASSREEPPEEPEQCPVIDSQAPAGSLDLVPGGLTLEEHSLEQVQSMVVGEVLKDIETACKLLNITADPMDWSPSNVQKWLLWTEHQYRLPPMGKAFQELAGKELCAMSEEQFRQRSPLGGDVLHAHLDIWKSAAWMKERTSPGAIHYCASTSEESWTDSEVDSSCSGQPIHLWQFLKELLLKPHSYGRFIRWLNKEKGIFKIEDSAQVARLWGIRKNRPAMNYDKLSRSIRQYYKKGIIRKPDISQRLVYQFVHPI
An outline of the steps:
as §1

The target of assay [5] is T5, ETV7 (Homo sapiens, UniProt Q9Y603 1-341).
T5 sequence: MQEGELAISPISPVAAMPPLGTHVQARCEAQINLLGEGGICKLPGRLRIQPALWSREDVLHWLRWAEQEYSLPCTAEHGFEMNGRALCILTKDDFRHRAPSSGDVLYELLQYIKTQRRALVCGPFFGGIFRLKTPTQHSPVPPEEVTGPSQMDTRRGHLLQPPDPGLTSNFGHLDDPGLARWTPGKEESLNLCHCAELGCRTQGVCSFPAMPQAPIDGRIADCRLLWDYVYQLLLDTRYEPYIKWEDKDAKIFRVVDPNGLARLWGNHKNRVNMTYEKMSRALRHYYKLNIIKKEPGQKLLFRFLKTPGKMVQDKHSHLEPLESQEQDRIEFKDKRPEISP
Summed up: as §1

Assay [6] deals with T6, ELF5 (Homo sapiens, UniProt Q9UKW6-2 1-255).
T6 sequence: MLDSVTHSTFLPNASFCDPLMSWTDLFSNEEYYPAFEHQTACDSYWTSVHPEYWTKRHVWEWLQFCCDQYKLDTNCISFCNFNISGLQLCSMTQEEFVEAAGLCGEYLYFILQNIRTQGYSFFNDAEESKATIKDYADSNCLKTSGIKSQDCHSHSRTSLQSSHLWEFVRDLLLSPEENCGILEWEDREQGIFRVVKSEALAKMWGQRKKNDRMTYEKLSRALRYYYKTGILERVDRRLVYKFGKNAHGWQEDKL
Summed up:
as §1

Assay [7] deals with T7, ETV3 (Homo sapiens, UniProt P41162-2 1-143).
T7 sequence: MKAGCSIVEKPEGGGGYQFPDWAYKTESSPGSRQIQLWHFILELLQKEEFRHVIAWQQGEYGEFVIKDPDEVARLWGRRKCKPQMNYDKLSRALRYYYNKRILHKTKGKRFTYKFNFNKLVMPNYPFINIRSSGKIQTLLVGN
Summed up: as §1

Assay [8] has as its target ETV6 (Homo sapiens, UniProt P41212 1-452). Summed up:
as §1

ETV6, sequence (P41212 whole entry): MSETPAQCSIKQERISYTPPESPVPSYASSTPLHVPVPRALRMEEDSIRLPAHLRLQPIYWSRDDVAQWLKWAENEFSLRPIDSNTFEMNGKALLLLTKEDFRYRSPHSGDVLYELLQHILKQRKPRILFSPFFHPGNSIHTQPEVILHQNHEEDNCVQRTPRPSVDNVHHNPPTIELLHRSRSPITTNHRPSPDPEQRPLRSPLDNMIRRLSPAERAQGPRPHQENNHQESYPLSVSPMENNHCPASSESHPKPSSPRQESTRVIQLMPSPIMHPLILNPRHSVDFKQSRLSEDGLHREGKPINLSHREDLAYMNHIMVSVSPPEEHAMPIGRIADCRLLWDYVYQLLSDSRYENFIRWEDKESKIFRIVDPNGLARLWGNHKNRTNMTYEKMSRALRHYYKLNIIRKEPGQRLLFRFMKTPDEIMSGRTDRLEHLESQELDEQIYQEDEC

Take CATTCC: the binding signal is 1.22 fold enrichment (6-mer frequency, TF over GST control) in assay [1]; 1.28 fold enrichment (6-mer frequency, TF over GST control) in assay [2]; 1.28 fold enrichment (6-mer frequency, TF over GST control) in assay [3]; 1.29 fold enrichment (6-mer frequency, TF over GST control) in assay [4]; 1.19 fold enrichment (6-mer frequency, TF over GST control) in assay [5]; 1.28 fold enrichment (6-mer frequency, TF over GST control) in assay [6]. Also, the binding signal in assay [7] is 1.27 fold enrichment (6-mer frequency, TF over GST control); in assay [8] it was 1.3 fold enrichment (6-mer frequency, TF over GST control).
For TAACCC, the binding signal in assay [1] was 1.17 fold enrichment (6-mer frequency, TF over GST control); in assay [2] it was 1.22 fold enrichment (6-mer frequency, TF over GST control); in assay [3], 1.26 fold enrichment (6-mer frequency, TF over GST control); in assay [4] it was 1.32 fold enrichment (6-mer frequency, TF over GST control); in assay [5], 1.31 fold enrichment (6-mer frequency, TF over GST control); in assay [6] it was 1.3 fold enrichment (6-mer frequency, TF over GST control). The binding signal in assay [7] was 1.26 fold enrichment (6-mer frequency, TF over GST control); in assay [8], 1.3 fold enrichment (6-mer frequency, TF over GST control).
For the sequence GTCCTA, the binding signal in assay [1] is 1.32 fold enrichment (6-mer frequency, TF over GST control); in assay [2] it was 1.12 fold enrichment (6-mer frequency, TF over GST control); in assay [3] it was 1.11 fold enrichment (6-mer frequency, TF over GST control); in assay [4], 1.29 fold enrichment (6-mer frequency, TF over GST control); in assay [5], 1.29 fold enrichment (6-mer frequency, TF over GST control); in assay [6] it was 1.14 fold enrichment (6-mer frequency, TF over GST control). Further, the binding signal in assay [7] is 1.25 fold enrichment (6-mer frequency, TF over GST control); in assay [8], 1.13 fold enrichment (6-mer frequency, TF over GST control).
On to TTTCTC, for which the binding signal was 1.58 fold enrichment (6-mer frequency, TF over GST control) in assay [1]; 1.68 fold enrichment (6-mer frequency, TF over GST control) in assay [2]; 1.77 fold enrichment (6-mer frequency, TF over GST control) in assay [3]; 1.49 fold enrichment (6-mer frequency, TF over GST control) in assay [4]; 1.57 fold enrichment (6-mer frequency, TF over GST control) in assay [5]; 1.56 fold enrichment (6-mer frequency, TF over GST control) in assay [6]. Besides, the binding signal was 1.62 fold enrichment (6-mer frequency, TF over GST control) in assay [7] and 1.65 fold enrichment (6-mer frequency, TF over GST control) in assay [8].
In the case of AACATC, the binding signal is 1.43 fold enrichment (6-mer frequency, TF over GST control) in assay [1]; 1.41 fold enrichment (6-mer frequency, TF over GST control) in assay [2]; 1.45 fold enrichment (6-mer frequency, TF over GST control) in assay [3]; 1.68 fold enrichment (6-mer frequency, TF over GST control) in assay [4]; 1.35 fold enrichment (6-mer frequency, TF over GST control) in assay [5]; 1.64 fold enrichment (6-mer frequency, TF over GST control) in assay [6]. Besides, the binding signal is 1.5 fold enrichment (6-mer frequency, TF over GST control) in assay [7] and 1.4 fold enrichment (6-mer frequency, TF over GST control) in assay [8].
Regarding AGCTAT, the binding signal in assay [1] was 1.17 fold enrichment (6-mer frequency, TF over GST control); in assay [2], 1.17 fold enrichment (6-mer frequency, TF over GST control); in assay [3], 1.11 fold enrichment (6-mer frequency, TF over GST control); in assay [4] it was 1.14 fold enrichment (6-mer frequency, TF over GST control); in assay [5], 1.13 fold enrichment (6-mer frequency, TF over GST control); in assay [6], 1.12 fold enrichment (6-mer frequency, TF over GST control). Besides, the binding signal in assay [7] is 1.13 fold enrichment (6-mer frequency, TF over GST control); in assay [8] it was 1.08 fold enrichment (6-mer frequency, TF over GST control).
Turning to CTGCAA, the binding signal in assay [1] is 1.28 fold enrichment (6-mer frequency, TF over GST control); in assay [2], 1.35 fold enrichment (6-mer frequency, TF over GST control); in assay [3] it was 1.31 fold enrichment (6-mer frequency, TF over GST control); in assay [4], 1.11 fold enrichment (6-mer frequency, TF over GST control); in assay [5], 1.16 fold enrichment (6-mer frequency, TF over GST control); in assay [6], 1.17 fold enrichment (6-mer frequency, TF over GST control). The binding signal was 1.26 fold enrichment (6-mer frequency, TF over GST control) in assay [7] and 1.33 fold enrichment (6-mer frequency, TF over GST control) in assay [8].
Turning to AACACA, the binding signal in assay [1] is 1.39 fold enrichment (6-mer frequency, TF over GST control); in assay [2] it was 1.34 fold enrichment (6-mer frequency, TF over GST control); in assay [3], 1.38 fold enrichment (6-mer frequency, TF over GST control); in assay [4], 1.41 fold enrichment (6-mer frequency, TF over GST control); in assay [5], 1.46 fold enrichment (6-mer frequency, TF over GST control); in assay [6] it was 1.36 fold enrichment (6-mer frequency, TF over GST control). Further, the binding signal in assay [7] is 1.35 fold enrichment (6-mer frequency, TF over GST control); in assay [8] it was 1.29 fold enrichment (6-mer frequency, TF over GST control).
